About 83,000 compounds went through this panel and 20% of them were active in at least one assay; those are over-represented in the sample as a whole.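 48-hour exposure, single concentration, 96-well plates; percent growth endpoint where 0 means no net growth. Active: below 10.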 Values without a mark were called inactive. The source made the active and inactive calls.
system: HCC-2998 colon; assay: NCI-60 one-dose screen, 48 h (100 = growth as untreated, 0 = no growth, -100 = all killed); conditions: 10 µM unless noted

SMILES | growth
C=C1C(=O)O[C@H]2[C@H]1CC/C(COC(=O)/C=C\C(=O)O)=C\CC[C@@]1(C)O[C@@H]21 | 104%
CCCCC1CCc2cccc3c(SCC(=O)N(C)c4ccc(Cl)cc4)cc[n+]1c23 (centres undefined) | 114%
O=C(c1nc2ccccc2[nH]1)C1C(c2cccc([N+](=O)[O-])c2)C2CC3CCCCC3N2[C@@]12C(=O)Nc1cc(Cl)ccc12 (some centres undefined) | 23.9%
O=C1/C(=C/c2ccc(O)cc2)COc2ccc(O)cc21 | 108%
O=C1/C(=C/c2ccc(O)cc2)COc2ccc(O)c(O)c21 | 75.7%
COc1cc2nc(NC3CCCC3)nc(NC3CCN(C(C)C)CC3)c2cc1OC | 29.6%
Cc1ccccc1CNC(=O)C1CN(c2ccc(Cl)cc2)N(c2ccc(Cl)cc2)C1=O (centres undefined) | 100%
COc1cc(C2CC(c3ccc(Nc4nc(NCCO)nc(N5CCOCC5)n4)cc3)=NN2c2cc(Cl)cc(Cl)c2)cc(OC)c1OC (centres undefined) | 63.4%
O=C(c1nc2ccccc2[nH]1)C1C(c2ccc([N+](=O)[O-])cc2)C2CC3CCCCC3N2[C@@]12C(=O)Nc1cc(Cl)ccc12 (some centres undefined) | 31.6%
O=C(Cn1cc(COc2ncnc3c2cnn3-c2ccccc2)nn1)Nc1cccc2ccccc12 | 104%
CN1C(=O)N(C)C2Nn3c(s/c(=C\c4ccc(Cl)cc4Cl)c3=O)=NC21 (centres undefined) | 86.5%
O=Cc1cc2ccccc2nc1Nc1nccs1 | 87.6%
O=C1/C(=C/c2cccc(O)c2)COc2ccc(O)cc21 | 103%
COc1cc2nc(NC3CCC3)nc(NC3CCN(C(C)C)CC3)c2cc1OC | 22.7%
O=C(c1nc2ccccc2[nH]1)C1[C@@H](c2cccc(O)c2)C2CC3CCCCC3N2[C@@]12C(=O)Nc1cc(Cl)ccc12 (some centres undefined) | 33.8%
CCN1C(=O)N(c2ccccc2)C2NN=c3s/c(=C4\C(=O)N(C(C)C)c5ccccc54)c(=O)n3C21 (centres undefined) | 33.4%
Cc1sc2ncn(CC(=O)Nc3ccc(S(N)(=O)=O)cc3)c(=O)c2c1C | 113%
COC(=O)c1c2c(c(C)[n+]([O-])c1C)C(=O)C(NCc1ccc(F)c(F)c1)=CC2=O | 9.25% (active)
CNCCNc1nc2ccccc2c2c(=O)c3cccc(OC)c3sc12 | -52.3% (active)
CNCCNc1nc2ccccc2c2c(=O)c3cccc(C)c3sc12 | -43.2% (active)

SMILES | growth
COc1cc(/C=C2\Oc3cc(OCCCN4CCCC4)ccc3C2=O)cc(OC)c1 | 75.7%
COC(=O)[C@H](NC(=O)C1(C)CCC[C@]2(C)[C@H]3C[C@H]4C(C(C)C)=C[C@]3(CC[C@@H]12)[C@@H]1C(=O)CCC(=O)[C@@H]14)C(C)C (some centres undefined) | 104%
COc1cc(/C=C2\CN(C)C/C(=C\c3cc(CN4CCCCC4)c(O)c(OC)c3)C2=O)cc(CN2CCCCC2)c1O | 16.1%
O=S(=O)(Nc1ncccn1)c1ccc(NC2Nc3nc4ccccc4nc3S2)cc1 (centres undefined) | 108%
O=C1CCC(N2C(=O)c3cccc(NCCCCCCOc4ccc(Nc5nccc(Nc6ccccc6)n5)cc4)c3C2=O)C(=O)N1 (centres undefined) | 98.4%
Cc1c(-c2csc(-n3nc(C(F)(F)F)cc3C(F)(F)F)n2)no[n+]1[O-] | 112%
O=C(NCc1ccccc1)C1CN(c2ccc(Cl)cc2)N(c2ccc(Cl)cc2)C1=O (centres undefined) | 99.4%
c1ccc2c(c1)oc1cc3sccc3nc12 | 118%
CCCCC1COc2cccc3c2N1C=C/C3=C\C(=O)N(C)c1ccccc1 (centres undefined) | 71.1%
COc1cc(/C=C/C(=O)c2ccc(Nc3nc(NCCO)nc(N4CCOCC4)n3)cc2)cc(OC)c1OC | 20%
Cc1cccc2c(=O)c3c(sc12)c(NCCCNCCO)nc1ccccc13 | 12.7%
COc1cc(/C=C2\CN(C)C/C(=C\c3cc(CN4CCCC4)c(O)c(OC)c3)C2=O)cc(CN2CCCC2)c1O | 96%
O=C(/C=C/c1ccc(C(F)(F)F)cc1)c1ccc(Nc2nc(NCCO)nc(N3CCOCC3)n2)cc1 | 63.9%
NCCOc1ccccc1/C=C1\c2ccccc2-c2ccc([N+](=O)[O-])cc21 | -53.3% (active)
O=C(/C=C/c1ccc(F)cc1)c1ccc(Nc2nc(NCCO)nc(Nc3ccc(Cl)cc3)n2)cc1 | 29.9%
O=c1oc2ccc(Br)cc2c(=O)n1-c1ccc(Br)cc1F | 1.75% (active)
NCCNc1nc2ccccc2c2c(=O)c3cc(F)cc(Cl)c3sc12 | 16.2%
CCCN1CCN(c2ccc3nc(-c4ccc5nc(-c6cc(OC)ccc6OC)[nH]c5c4)[nH]c3c2)CC1 | 113%
Cc1ccc(C2CC(c3ccc(Nc4nc(NCCO)nc(Nc5ccc(Cl)cc5)n4)cc3)=NN2c2cc(Cl)cc(Cl)c2)cc1 (centres undefined) | 111%

— PubChem BioAssay (NCI)
